Screening results as filed in PubChem.
Compounds with a hit are over-represented: about 7.9% of the library has one in this group of screens.
HCV inhibitor = inhibitors of hepatitis C virus infection. Huh7.5.1 HCVcc-Cre infection, luciferase reporter, 44 h. 3.4% of 340,000 active. AID 651820. Potency, µM (highest dose often 41.8 µM), for inactives: at the highest dose activity change, negative = inhibition, actives largely listed as inhibitors; active = well fitted inhibition curve with a large enough effect; inconclusive = small, poorly fitted or top-dose-only effect, or another doubt; inactive = no such curve, though single readings can be large or run the other way; note: potency is the fitted concentration of half-maximal effect
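Luciferase read-out (15 sec integration) after a 15 min room-temperature substrate step quantifies HCVcc-Cre infection. Cells, 1,000 per well, had compound added 4 h post-plating, then virus at ~0.5 moi, and were cultured 44 h.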
FMDV antiviral = foot and mouth disease virus antiviral activity; FMDV antiviral cell-based qHTS; Potency, µM (highest dose often 57.9 µM), inactives show top-dose activity change, negative = inhibition, usual class: inhibitors; 1.2% of 410,000 active; calls by dose curve; tested in HEK293T cells; note: read-out not given here; potency is the fitted concentration of half-maximal effect; nearly all actives have a fitted effect of over 45% in size
Marburg entry inh = blocks Marburg virus binding to or entry into cells. Marburg virus pseudotyped entry inhibition, cell reporter. Potency, µM (series often up to 37.8 µM), without a hit: at the highest dose activity change, negative = inhibition, actives largely listed as inhibitors. 1.8% of 300,000 active. AID 540276; calls by dose curve; tested in HEK293 cells; note: potency is the fitted concentration of half-maximal effect
HCMV inh = blocks human cytomegalovirus replication | HFF cells, HCMV-luciferase reporter, 72 h; stronger effect = lower value | activity change, negative = inhibition, % at 57.5 µM | 4.5% of 410,000 active; in the data active = activity change below about -60%; inconclusive = no clear call, values can overlap the other calls; inactive = above about -39%
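Steps: HFFs plated, 16 h 37C; compounds added; HCMV-luciferase added to MOI 1 PFU/cell; 72 h 37C; OneGlo reagent, 5 min room temperature; luminescence read, normalized to controls.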
LASV entry inh = Lassa virus entry inhibition; Lassa virus pseudotype entry inhibition, cell reporter; Potency, µM (top dose mostly 37.9 µM), inactives show at the highest dose activity change, negative = inhibition, most hits filed as inhibitors; 1.2% of 300,000 active; calls by dose curve; tested in HEK293 cells; note: potency is the fitted concentration of half-maximal effect; nearly all actives have a fitted effect of over 50% in size
Numbers without * were called inactive; u = inconclusive; x = not tested or not shown; ! = a repeat was not active; [ ] = another dose, or the depositor's remark. % is set by controls: 0 for no effect and ±100 for the full control effect.

SMILES | HCV inhibitor | FMDV antiviral | Marburg entry inh | HCMV inh | LASV entry inh
S=C(NCc1ccco1)Nc1ccc(Br)cc1Cl | -3% | 59% | -15%[46.1 µM] | -28 | 8%
COc1ccccc1CC(=O)Nc1nc(-c2ccc(F)c(F)c2)cs1 | 10µM* | -28% | u | -20 | u
CC(C)Cn1c(N)c(C(=O)COC(=O)C2Cc3ccccc3CN2S(C)(=O)=O)c(=O)n(C)c1=O (stereo not given) | 11µM* | -15% | u | -28 | -19%
O=C(Nc1nccs1)c1ccc(-c2ccc(F)c(Cl)c2)o1 | 22µM* | 12% | x | 18 | x
COc1cc2c(cc1OC)C(COc1cccc(C(F)(F)F)c1)NCC2 (stereo not given) | u | u | x | -71* | x
Cc1ccc(-n2cc(-c3ccccc3)c3c(N4CCN(C)CC4)ncnc32)cc1 | -27% | 0% | u | 55 | u
CCOc1ccc(NC(=O)N2CCN(c3ccc(Cl)c(Cl)c3)CC2)cc1 | x | -11% | -2%[46.1 µM] | -36 | -13%[46.1 µM]
CCOc1cc(Br)cc(/C=C2\SC(=Nc3ccccc3)NC2=O)c1O | u | 0% | x | -84* | x
CCOC(=O)[C@]12Cc3cc(OC)ccc3[C@H]1N(C1CCCCC1)C(=O)c1cc(OC)ccc12 | x | 13µM* | x | -98* | x
CCCCn1c(O)c(C(CC)=NCc2cccnc2)c(=O)[nH]c1=O | 10% | -17% | -2% | -20 | 3%
CCOC(=O)c1sc2nc(C)nc(Nc3ccc(OC)cc3)c2c1C | -25% | -5% | u | -67* | 16%
COc1ccc(OC)c(NC(=O)C(C)n2c(=O)cc(C)c3c(C)nn(-c4ccccc4)c32)c1 (stereo not given) | x | -13% | x | 1 | -4%[46.1 µM]
COc1ccc2c(CNCCc3ccccc3OC)c(C(=O)O)n(Cc3ccc(F)cc3Cl)c2c1 | x | -5% | x | -108* | -12%[46.1 µM]
CCOC(=O)N1CCN(c2c(NC3CCN(Cc4ccccc4)CC3)c(=O)c2=O)CC1 | -14% | -10% | x | -64* | x
COc1ccc(OCC(=O)N2CCN(c3nnc(-c4ccc(C)cc4)c4ccccc34)CC2)cc1 | 8.9µM* | 28µM* | u | -29 | u
N#Cc1cc(Oc2ccc3ccccc3c2)c(-n2nnc3ccccc32)cc1C#N | -30% | -14% | u | -65* | -14%
CCCN1C(C)C(C(=O)OCC)=CN(Cc2ccc(Br)cc2)S1(=O)=O (stereo not given) | u | u | x | -36 | x
NC(=O)CSc1nc2c(c(=O)n1-c1ccccc1)C1(CCCCC1)Cc1ccccc1-2 | 0% | 20µM* | u | -93* | u
CCOC(=O)C1CCN(c2cc3c(cc2NC(=O)c2ccccc2F)n(C)c(=O)n3C)CC1 | 11µM* | -20% | -13%[46.1 µM] | 0 | -12%[46.1 µM]
Clc1cc2cccnc2c2ncccc12 | 2.8µM* | -15% | x | -96* | x
Cc1cccc(C)c1NC(=O)CN1C(=O)S/C(=C\c2cccn2-c2cccc(C(=O)O)c2)C1=O | 2% | -10% | 12% | -73* | 10%
CCOC(=O)N/N=C1/C[C@@H](O)[C@@H](O)[C@@H]2[C@@H]3C(=O)N(C4CCCCC4)C(=O)[C@H]3CC[C@H]12 | x | x | -25%[14.2 µM] | x | x
COc1ccc(OC)c(CN2CCOc3ccc(C(O)c4cccnc4)cc3C2)c1 (stereo not given) | x | -4% | x | x | x
COC(=O)c1cc(OC(C)C)ccc1NC(=O)[C@@]1(Sc2ccc(OC)cc2)CC(=O)N[C@@H]1c1ccc(OC)cc1 | x | x | x | -39 | x
CSc1nccc(-c2cc(Cl)c3c(c2)CC(CNC(=O)c2ccc(C)nc2)O3)n1 (stereo not given) | x | -20% | x | x | x
SMILES | HCV inhibitor | FMDV antiviral | Marburg entry inh | HCMV inh | LASV entry inh
COc1ccc(-c2nc3cc(C)ccc3cc2CN(C(=O)c2cc(C)nn2C)C2CC2)cc1OC | x | -4% | x | x | x
CC1=CC(c2ccc(Cl)cc2)n2nc(N3C(=O)CCC3=O)nc2N1 (stereo not given) | 24% | 6% | 19% | x | 1%
O=[N+]([O-])c1ccc(O)c(Nc2c([N+](=O)[O-])ccc3nonc23)c1 | 10% | u | 3%[46.1 µM] | -18 | -10%
CC(=O)Nc1c(Br)cc2c(c1Br)Cc1cc(Br)ccc1-2 | u | 3% | u | 17 | -20%
Cc1ccc(CNCC(=O)Nc2ccc(C)cc2Br)cc1 | 17% | 18% | -5% | -64* | -11%
CCOc1ccccc1C1c2[nH]c3ccccc3c2C[C@H]2C(=O)N(C3CCN(Cc4ccccc4)CC3)CC(=O)N12 (stereo not given in full) | u | -3% | 20µM* | u | u
COc1ccc(NC(=O)C(=S)NC2CCCCC2)cc1 | -10% | 0% | u | 7 | u
CN(c1ccc(C(=O)Nc2cccnc2)cc1)S(=O)(=O)c1ccccc1 | u | u | -24%[46.1 µM] | -71* | -4%
COc1ccccc1C=CC1=CC2(C)CC1(C)C(c1ccccc1OC)CC2=O (stereo not given) | x | x | -29%[14.2 µM] | x | x
Cc1ccccc1C(=O)OCc1cc(=O)n2nc(-c3cccs3)sc2n1 | x | -10% | x | 12 | 27%[46.1 µM]
COc1ccccc1-c1nc2c(c(SCC(=O)Nc3ccc(C)c(C)c3)n1)Cc1c(CO)cnc(C)c1O2 | x | -27% | x | -76* | -14%[46.1 µM]
C=CCNC(=O)/C(C#N)=C/c1c(C)nn(-c2ccccc2)c1Cl | u | -8% | 7.9µM* | -31 | 14%
CCCNC(=O)CN1CCN(c2cc3ccccc3c(Cl)n2)CC1 | -9% | -20% | -11%[46.1 µM] | -38 | -17%[46.1 µM]
COc1ccccc1-c1nc(C#N)c(N2CCC(Cc3ccccc3)CC2)o1 | u | u | -5% | -3 | u
Cn1c(-c2cccnc2)cc2cnc(Nc3ccc(F)cc3)cc21 | x | x | x | 31 | x
NC(=O)C1CCCN1Cc1ccc2c(c1)OCO2 (stereo not given) | 14% | -15% | -15% | 38 | 3%
COc1ccc2nc(SCC(=O)NCc3ccc4c(c3)OCO4)[nH]c2c1 | 6% | -16% | -12% | u | 2%
O=C(/C=C\Nc1ccc2c(c1)OCO2)c1ccccn1 | 14% | 2µM* | u | -81* | 0.45µM*
O=C(O)c1ccccc1C(=O)OCC1CCC(=NO)CC1 (stereo not given) | x | -21% | x | 1 | x
O=C(CCN1C(=O)S/C(=C\c2ccccc2)C1=O)N1CCCCC1 | -5% | 0% | u | -2 | 4%[46.1 µM]
COc1ccc(OCC(NS(=O)(=O)c2ccc(-n3cnnn3)cc2)C(C)C)cc1 (stereo not given) | 40µM* | -18% | x | -5 | x
CCOc1ccc2ncc(S(=O)(=O)c3ccccc3)c(N3CCN(c4ccc(OC)cc4)CC3)c2c1 | u | -27% | u | 5 | u
Cc1cc(C(=O)C(=O)O)c(C)n1-c1ccc(Cl)cc1 | 8% | 0% | -7%[46.1 µM] | -32 | 19%[46.1 µM]
Cc1ncc(CO)c(/C=N/Nc2ccc(C(F)(F)F)cn2)c1O | u | 6% | 4µM* | -96* | u
O=C1C2C3CC4C5C3C1C5C1(SCCS1)C42 (stereo not given) | x | 5% | x | -87* | x
